Bioassay records (PubChem)
Six1-Eya2 inh – inhibitors of human Six1/Eya2 interaction | Q15475+O00167 | AlphaScreen GST-Six1/His-Eya2 binding, biochemical; stronger effect = lower value | activity change, % (no concentration beside the values) | 360,000 compounds, 0.56% hits; in the data active = activity change below about -65%; inconclusive = mostly about -30% to -63%
Target sequence (O00167 whole entry, looked up): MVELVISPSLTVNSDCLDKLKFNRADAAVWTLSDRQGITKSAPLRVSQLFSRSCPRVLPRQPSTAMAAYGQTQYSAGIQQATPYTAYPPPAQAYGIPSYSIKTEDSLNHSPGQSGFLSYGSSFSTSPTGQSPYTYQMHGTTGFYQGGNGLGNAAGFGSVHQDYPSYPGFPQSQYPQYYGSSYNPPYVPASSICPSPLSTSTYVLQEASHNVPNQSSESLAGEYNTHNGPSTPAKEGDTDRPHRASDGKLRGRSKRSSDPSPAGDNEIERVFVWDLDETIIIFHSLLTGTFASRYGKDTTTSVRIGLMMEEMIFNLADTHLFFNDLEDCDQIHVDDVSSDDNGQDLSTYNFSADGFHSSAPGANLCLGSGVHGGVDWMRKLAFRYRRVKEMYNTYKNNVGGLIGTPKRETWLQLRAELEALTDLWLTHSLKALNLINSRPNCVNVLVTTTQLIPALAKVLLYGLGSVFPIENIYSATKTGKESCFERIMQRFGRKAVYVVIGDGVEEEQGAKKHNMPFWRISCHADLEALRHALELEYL
Target sequence (Q15475 whole entry, looked up): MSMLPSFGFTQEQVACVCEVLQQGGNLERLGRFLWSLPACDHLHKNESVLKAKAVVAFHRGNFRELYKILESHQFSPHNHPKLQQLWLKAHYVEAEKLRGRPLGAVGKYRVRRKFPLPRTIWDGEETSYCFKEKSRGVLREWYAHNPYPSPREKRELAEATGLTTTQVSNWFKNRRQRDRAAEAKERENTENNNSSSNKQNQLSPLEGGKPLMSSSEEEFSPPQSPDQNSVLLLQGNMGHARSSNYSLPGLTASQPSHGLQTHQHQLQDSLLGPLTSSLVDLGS
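AlphaScreen luminescence read after one hour at 37 °C in darkness. Pin-transferred compounds met GST-Six1 and His-Eya2 protein (5X stock 250 nM/500 nM) plus glutathione donor and Ni-chelate acceptor beads (5X, 50 ug/mL).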
TDP1 inh – inhibitors of human tyrosyl-DNA phosphodiesterase TDP1. AID 485290. recombinant TDP1, AlphaScreen DNA substrate cleavage. 350,000 compounds, 0.28% hits. Potency, µM (top dose mostly 130 µM), for inactives: at the top dose activity change, negative = inhibition, hits mostly inhibitors; note: potency is the fitted concentration of half-maximal effect; nearly all actives have a fitted effect of over 40% in size
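Recombinant E. coli-expressed Tdp1 (1 nM) preincubated with compound 15 min at RT, then 5'-biotin/3'-phosphotyrosine-FITC DNA substrate (15 nM) added for 5 min. AlphaScreen beads (10 ug/ml) added, 10 min RT; tyrosine-FITC cleavage read as signal loss.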
DT40 TDP1 no CPT – qHTS for Inhibitors of human tyrosyl-DNA phosphodiesterase 1 (TDP1): qHTS in cells in absence of CPT; Potency, µM (doses to about 46.2 µM), inactives show top-dose activity change, negative = growth inhibition, most hits filed as inhibitors; AID 686978, 2013; 420,000 compounds, 15% hits; DT40 Tdp1-/- hTDP1 cells, no CPT, ATP luminescence, 48 h; note: potency is the fitted concentration of half-maximal effect; nearly all actives have a fitted effect of over 55% in size
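Cells were dispensed at 400 per well, compounds added by pin tool, plates incubated ≥48 hr at 37 °C, then CellTiter-Glo added for 30 min at room temperature before luminescence reading. Line: DT40 Tdp1-/- complemented with hTDP1; camptothecin omitted.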
TDP1 cell CPT – DT40-hTDP1 cell growth loss with CPT; chicken DT40 Tdp1-/-;hTDP1 cells + 20 nM CPT, ATP luminescence, 48 h; Potency, µM (series often up to 46.2 µM), without a hit: at the highest dose activity change, negative = growth inhibition, usual class: inhibitors; 420,000 compounds, 12% hits; AID 686979; note: potency is the fitted concentration of half-maximal effect; nearly all actives have a fitted effect of over 55% in size
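Chicken DT40 Tdp1-/- cells stably complemented with human TDP1 were seeded at 400 cells/well in medium containing 20 nM camptothecin, exposed to pin-transferred compounds, and grown at 37 °C for at least 48 hr. Viability was read as ATP luminescence.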
CtBP-E1A inh – blocks the CtBP interaction with E1A. 340,000 compounds, 0.49% hits. activity change, % (test concentration not listed). AlphaScreen GST-E1A/His-CtBP binding, 1536-well; stronger effect = lower value. AID 651724; in the data active = activity change below about -65%; inconclusive = mostly about -30% to -63%
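In 5 uL wells, 23 nL compound meets equimolar GST-E1A and His-CtBP (5X stock 125 nM each) for 2 h, 37 °C. Beads (5X, 50 ug/mL) then 1 h, 37 °C, dark.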
IL-1B inflam inh – inflammasome signaling inhibition, IL-1 beta readout; THP-1 LPS/ATP IL-1B secretion, AlphaLISA, 16 h; stronger effect = lower value; activity change, % at 57.5 µM; 360,000 compounds, 4.7% hits; AID 743279; in the data active = activity change below about -50%; inconclusive = mostly about -30% to -49%
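THP-1 cells pretreated 1 hr with compounds (up to 57.5 uM final), then stimulated with LPS (250 ng/mL final) plus ATP (1.25 mM final); secreted IL-1B measured by AlphaLISA after 16 hr, decreased signal indicating inhibition.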
Active calls of the source: *; ? = inconclusive; nt = not tested or not shown; [ ] = dose if it differs, or a comment. Only some compounds are listed: those with a hit (about 18% of all), similar ones and a draw of the others. Unless noted, calls come from the whole dose curve; as a rule, active = well fitted curve in the direction sought with a large enough effect; inconclusive = small, poorly fitted or top-dose-only effect, or another doubt; inactive = no such curve, though single readings can be large; an effect the other way counts as inactive or inconclusive. % is set by controls: 0 for no effect and ±100 for the full control effect.

SMILES	Six1-Eya2 inh	TDP1 inh	DT40 TDP1 no CPT	TDP1 cell CPT	CtBP-E1A inh	IL-1B inflam inh
Cc1cc(C)nc(N/C(=N\S(=O)(=O)Cc2ccccc2)Nc2cccc(Cl)c2C)n1	3	1%	?	?	-7	5
O=C(NCCc1ccccc1)C1CCN(C(=O)Nc2ccccc2)CC1	1	nt	-18%	-1%	8	1
CC(=O)C1=C(C)OC(N)=C(C#N)C1c1cc([N+](=O)[O-])ccc1Cl (configuration not stated)	18	5%	3.7µM*	4.1µM*	16	-62*
CC(C)C(NC(=O)Cc1ccccc1)C(=O)N1CCN(c2cccc(Cl)c2)CC1 (configuration not stated)	-7	-1%	3.3µM*	4.6µM*	4	-4
CCc1ccc(-n2nc(CO)c(C(=O)NCCCCc3ccccc3)n2)cc1	nt	-2%	-18%	7%	nt	nt
CN(C)c1nn2c(-c3ccccc3)nnc2o1	-23	nt	-26%	0%	-14	3
COC(=O)CN1C(=O)CSc2ccc(S(=O)(=O)Nc3cccc(C)c3)cc21	nt	3%	23µM*	?	nt	nt
CCc1noc(C)c1C(=O)Nc1nc(-c2ccc(NC(C)=O)cc2)cs1	-1	-12%[0.505 µM]	21µM*	16µM*	1	4
CC1CCCCC1n1c(=S)[nH]c2ccccc2c1=O (configuration not stated)	-1	5%	?	23µM*	-10	22
c1csc(-c2ccc(N3CCOCC3)nn2)c1	6	nt	8.2µM*	?	nt	-13
CCCCC(=O)Nc1ccc(C(=O)NCC(=O)OC)cc1	-1	-1%	-2%	1%	0	4
N#C/C(=C/c1ccc(O)cc1)C(=O)NCc1ccc(Cl)cc1	-3	nt	-20%	10%	23	-65*
COCCCNC(=O)c1sc2nc3n(c(=O)c2c1C)CCC3	nt	4%	-3%	0%	nt	nt
COc1ccccc1/C=N/NC(=O)CSc1ccc2ccccc2n1	1	nt	?	?	-14	42
CCCCN(CCCC)CCNC(=O)CN1C(=O)CSc2ccc(S(=O)(=O)N3CCOCC3)cc21	0	1%	?	?	1	-18
O=C(O)c1cc(-c2cccs2)nc2cc3c(cc12)OCCO3	1	5%	-13%	-7%	6	24
COc1ccc(C2=NOC(Cn3nc(C(=O)NCc4ccccc4OC)cc3-c3ccccc3)C2)cc1 (configuration not stated)	-9	1%	21µM*	23µM*	-5	3
CN1CCN(NC(=O)CN2C(=O)/C(=C/c3ccccc3F)SC2=S)CC1	nt	4%	nt	nt	nt	nt
C/C(=N/NC(=O)CSc1nc2ccccc2n1C)c1ccc(O)cc1	4	0%	-24%	-4%	1	-27
O=C(COc1ccc(Br)cc1)N(Cc1nnc(-c2ccccc2Cl)o1)C1CC1	0	nt	23µM*	23µM*	-3	-4
O=C(COC(=O)c1ccc(Cl)c(S(=O)(=O)N2CCCCCC2)c1)NCc1ccccc1	-4	nt	?	23µM*	-2	35
CCOC(=O)C1CCCN(Cc2c(C(=O)N3CCOCC3)nc3ccccn23)C1 (configuration not stated)	-17	-3%	-8%	1%	0	-68*
COCC(=O)N/N=C\c1ccccc1OC/C=C/c1ccccc1	1	3%	26µM*	?	3	41
O=C(Nc1ccc(N2CCOCC2)cc1)c1cc(-c2ccncc2)nc2ccccc12	0	2%	?	21µM*	11	-2
COCC(C)n1c(SCc2nc(N)nc(Nc3ccccc3C)n2)nc2ccccc2c1=O (configuration not stated)	13	3%	?	16µM*	0	?
SMILES	Six1-Eya2 inh	TDP1 inh	DT40 TDP1 no CPT	TDP1 cell CPT	CtBP-E1A inh	IL-1B inflam inh
Cc1ccc(Cl)cc1N1CCN(C(=O)c2ccc3c(c2)CCN3S(=O)(=O)c2ccccc2)CC1	nt	7%	10µM*	9.2µM*	nt	nt
CCCn1nc(C(=O)Nc2cc(C(=O)OC)ccc2C)c2ccccc2c1=O	5	4%	-7%	1%	3	14
Cc1ccc(Nc2nc(Cl)c(C=O)s2)cc1Cl	6	5%	?	?	11	-102*
O=[N+]([O-])c1ccc(Cl)cc1C=NNc1ccccn1	-4	nt	-10%	-5%	6	21
Cc1ccc(CCNC(=O)c2oc(=O)c3ccccc3c2-c2ccc(C)cc2)cc1	nt	-7%	23µM*	?	nt	nt
CC(=O)c1ccc(NC(=O)Nc2cccc(Cl)c2)cc1	-17	4%	?	21µM*	-9	-96*
Cc1cc(N2CCC(C)CC2)nc2ccc(NC(=O)Cc3ccccc3Br)cc12	nt	3%	13µM*	21µM*	nt	nt
O=C(CCC(=O)N(CC(=O)NC1CCCC1)Cc1ccc2c(c1)OCO2)Nc1ccccn1	-1	9%	0%	-3%	13	-1
CCOc1ccccc1CNC(=O)C1CCN(Cc2cc3ccccc3n2Cc2ccccc2)CC1	nt	2%	16µM*	?	nt	nt
Cc1c(C(=O)N(Cc2ccc(N(C)C)cc2)CC2CCCO2)oc2ccc(Br)cc12 (configuration not stated)	nt	12%	?	?	nt	nt
Cc1ccccc1NC(=O)Nc1ccccc1C(=O)NCc1ccccc1	12	3%	?	-19%	-1	-13
CSc1ccc(CNC(=O)c2cc3c(=O)n(Cc4ccco4)ccc3nc2C)cc1	nt	8%	23µM*	29µM*	nt	nt
NC(=O)c1ccsc1NC(=O)COC(=O)C1CC2CCCC(C1)C2=O (configuration not stated)	0	6%	-6%	-3%	-11	20
N=c1n(CCN2CCCCC2)c2ccccc2n1CC(=O)c1ccc(Cl)c(Cl)c1	26	nt	?	?	25	nt
CCNc1ccc(C(=O)OCC(=O)N2CCCC2)cc1[N+](=O)[O-]	-3	5%	?	?	0	9
Cc1cccc(-n2c(SCc3nc(-c4ccccc4C)no3)nnc2-c2ccccc2)c1	nt	-1%	?	0%	nt	nt
Nc1nc(CN2CCCCCC2)nc(Nc2ccccc2)n1	-28	8%	-13%	-1%	-22	2
